Test results from PubChem BioAssay AID504332 (National Center for Advancing Translational Sciences (NCATS), 2011).
In all, about 350,000 compounds went through this assay and about 31,000 (8.9%) were called active. About 15% were inconclusive and are not listed. Calls follow the shape of the dose curve; as a rule, active = well fitted inhibition curve with a large enough effect; inconclusive = small, poorly fitted or top-dose-only effect; inactive = no such curve, though single readings can be large or run the other way. Shown is part of a subset that was picked to be rich in actives. A call without a number means that no potency is given here. The source holds several records for some structures; these can differ, active in one and inactive in another.

These compounds were tested against Histone-lysine N-methyltransferase EHMT2 (Homo sapiens) (UniProt Q96KQ7) (assay: qHTS Assay for Inhibitors of Histone Lysine Methyltransferase G9a). Conditions: G9a H3K9 monomethylation, AlphaScreen, 2 h; series mostly up to 59 µM.
Procedure, shortened: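 Signal arises when biotinylated H3K9 peptide, once monomethylated, bridges streptavidin donor and antibody-captured acceptor beads. Enzyme at 20 nM was preincubated 15 min with test compounds; peptide 500 nM and SAM 20 uM then reacted for 2 h.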
Also: nearly all actives have a fitted effect of over 75% in size.
Potency is read from the fitted curve at half-maximal effect.

Sequence of Histone-lysine N-methyltransferase EHMT2 (Homo sapiens) (Q96KQ7 913-1193 limits assumed): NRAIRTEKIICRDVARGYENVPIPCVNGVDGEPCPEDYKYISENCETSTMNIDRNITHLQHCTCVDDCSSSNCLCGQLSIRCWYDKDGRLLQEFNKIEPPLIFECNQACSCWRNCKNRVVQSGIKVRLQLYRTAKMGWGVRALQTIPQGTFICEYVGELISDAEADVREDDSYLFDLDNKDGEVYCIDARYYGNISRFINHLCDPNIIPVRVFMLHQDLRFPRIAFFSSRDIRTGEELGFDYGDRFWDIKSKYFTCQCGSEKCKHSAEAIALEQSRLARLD

SMILES | Potency | activity, negative = inhibition
COc1ccc(C(CNC(=O)c2ccc(NS(=O)(=O)c3ccc(F)c(C)c3)cc2)N(C)C)cc1 (centres undefined) | inactive | 
Cc1oc2cc(Br)c(O)c(Br)c2c1C(=O)c1ccccc1 | 44.7 µM (active) | 
O=C(c1cncc(Br)c1)N1CCN(c2ccc([N+](=O)[O-])cc2)CC1 | inactive | 
Cc1[nH]c2ccccc2c1C(=O)CN1CC(C)CC(C)C1 (centres undefined) | inactive | 
NS(=O)(=O)c1ccc(NC(=O)COC(=O)c2ccc(Cl)nc2)cc1 | inactive | 
CCCNC(=O)C1CCC(Cn2c(=O)c3sccc3n(Cc3ccccc3F)c2=O)CC1 (centres undefined) | inactive | 
O=C(Cn1ncn2nc(-c3cccs3)cc2c1=O)NCc1cccc(Br)c1 | inactive | 
O=c1cc(-c2ccccc2)[nH]c2nc(Cl)ccc12 | 20 µM (active) | 48.3% [at 12.7 µM] (inactive)
Cc1ccc2nc(COc3ccccc3NC(=O)Nc3ccc(F)c(Cl)c3)cc(=O)n2c1 | inactive | 
CCOC(=O)/C=C/C(=O)OCC(=O)NC(c1ccccc1)c1ccccc1 | inactive | 
C#CCOCCOCCOCCNc1nc(N2CCN(C(=O)[C@H](CCCCN)n3cc(CCC(=O)O)nn3)CC2)nc(N2CCN(C(=O)[C@H](CCCCN)n3cc(CC(C)O)nn3)CC2)n1 (some centres undefined) |  | -23.5% [at 2.33 µM] (inactive)
COc1ccccc1N1CCN(CC(=O)NCCc2ccc(S(N)(=O)=O)cc2)CC1 | inactive | 
CC(=O)N1c2ccc(S(=O)(=O)N3CCCCCC3)cc2CC1C(=O)NCc1ccccc1C (centres undefined) | inactive | 
COc1ccc(NCc2nnc(SCc3ccccc3)n2-c2ccc(OC)cc2)cc1 | 50.1 µM (active) | 
CNS(=O)(=O)c1cccc(C(=O)NC2CCCc3ccccc32)c1 (centres undefined) | inactive | 
COc1cccc(OCCn2c(-c3ccc(Br)cc3)nc3ccccc3c2=O)c1 | inactive | 
Cc1cc(C)c(OCC(=O)N/N=C/c2ccco2)c(C)c1 | inactive | 
CCOCCCNC(=O)c1cc2c(=O)n3ccccc3nc2s1 | inactive | 
O=C(NCC(=O)N(CC1CCCO1)C(C(=O)NC1CCCCC1)c1ccccc1)c1ccco1 (centres undefined) | inactive | 
CCCCC(C(=O)OCC(=O)c1ccc(OC)cc1)N1C(=O)c2ccccc2C1=O (centres undefined) | inactive | 
N#CC1=C(N)Oc2[nH]c(=S)[nH]c(=O)c2C12C(=O)Nc1ccccc12 (centres undefined) | 35.5 µM (active) | 
Cc1ccc(CN2CCC(CNC(=O)c3cnn(-c4ccccc4Cl)c3C3CCN(C(=O)OC(C)(C)C)CC3)CC2)cc1 | inactive | 
Cc1oc2ncn(CC(C)C)c(=O)c2c1C(=O)N1CCN(c2ccccc2F)CC1 | inactive | 
Cc1oc(-c2ccccc2F)nc1CS(=O)CC(=O)NCCN1CCCCC1C (centres undefined) | inactive | 
Cc1c(C(=O)CN2CCOCC2)[nH]c2ccccc12 | 39.8 µM (active) | 
CCN(CC)CCNc1ncnc2c1cnn2-c1cc(Cl)ccc1C | inactive | 
CCN(CC)c1ccc(NC(=O)CN2C(=O)c3cccnc3Oc3ccc(Cl)cc32)c(C)c1 | 2.82 µM (active) | 
CCCN1C(=O)C(O)(CC(=O)c2ccc(CC)cc2)c2cc(Br)ccc21 (centres undefined) | inactive | 
